Source: the supplement of paper PMC13380429

System: Vero E6 infected with SARS-CoV-2
Test: inhibition of SARS-CoV-2 cytopathic effect; higher = more antiviral protection, active = above 15
Conditions: 48 h

Measured: inhibition of SARS-CoV-2 cytopathic effect

CCN(CC)CCOC(=O)C1(c2ccccc2)CCCC1 [caramiphen]
inactive: 1 nM -4.57% | 8.33 nM -4.75% | 100 nM -1.97% | 833.33 nM -0.96% | 10000 nM -3.45%

CN1CCN(Cc2ccc(-c3cnc4[nH]cc(-c5ccc6[nH]ccc6c5)c4c3)cc2)CC1
inactive: 1 nM 1.32% | 8.33 nM 1.21% | 100 nM 3.09% | 10000 nM -14.8%
active: 833.33 nM 21.6%

CC(COc1ccccc1Cc1ccccc1)N1CCCCC1 (stereo not given) [benproperine]
inactive: 1 nM -1.82% | 8.33 nM 0.63% | 100 nM -0.71% | 833.33 nM -3.69% | 10000 nM -3.54%

C#CCC(Cc1cnc2nc(N)nc(N)c2n1)c1ccc(C(=O)N[C@@H](CCC(=O)O)C(=O)O)cc1 (stereo not given in full) [pralatrexate]
inactive: 1 nM 1.9% | 8.33 nM -0.71% | 100 nM -3.9% | 833.33 nM -4.99% | 10000 nM -6.91%

COc1cc2c(c(OC)c1OC)-c1c(cc3c(c1OC)OCO3)C[C@H](C)[C@@](C)(O)C2 [schisandrol-B]
inactive: 1 nM 3.78% | 8.33 nM 3.17% | 100 nM 2.65% | 833.33 nM 2.33% | 10000 nM 1.68%

CN(CCCN1c2ccccc2CCc2ccccc21)CC(=O)c1ccc(Cl)cc1 [lofepramine]
inactive: 1 nM 2.35% | 8.33 nM -0.58% | 100 nM 1.56% | 833.33 nM 2.86% | 10000 nM 0.69%

COc1cc(OC)cc(-c2ccc3c(-c4ccc(F)cc4)n[nH]c3n2)c1
inactive: 1 nM 12% | 8.33 nM -1.07% | 100 nM 2.95% | 833.33 nM 1.46% | 10000 nM -0.11%

C[C@@H](O[C@H]1OCCN(Cc2nn(P(=O)(O)O)c(=O)[nH]2)[C@H]1c1ccc(F)cc1)c1cc(C(F)(F)F)cc(C(F)(F)F)c1 [fosaprepitant-dimeglumine]
inactive: 1 nM -0.45% | 8.33 nM 3.23% | 100 nM 1% | 833.33 nM -0.01% | 10000 nM -0.52%

CCC(NC(C)C)C(O)c1ccc(O)c2[nH]c(=O)ccc12 (stereo not given) [procaterol]
inactive: 1 nM -1.54% | 8.33 nM 0.18% | 100 nM -2.76% | 833.33 nM -0.33% | 10000 nM -1.47%

c1ccc(C[C@H](c2ccccc2)N2CCCCC2)cc1 (racemic) [1-(1,2-diphenylethyl)piperidine-(+/-)]
inactive: 1 nM 0.78% | 8.33 nM 0.67% | 100 nM 0.96% | 833.33 nM 0.92% | 10000 nM 2.17%

Nc1nc(OCC2CCCCC2)c2nc[nH]c2n1
inactive: 1 nM 1.06% | 8.33 nM 0.95% | 100 nM -3.55% | 833.33 nM 1.35% | 10000 nM -1.27%

CC(=O)O/N=C1\C(=O)N(Cc2cc(Cl)ccc2Cl)c2ccc(Cl)cc21
inactive: 1 nM -1.23% | 8.33 nM 0.39% | 100 nM 0.49% | 833.33 nM 3.77% | 10000 nM 4.47%

O=C(O)CCCC[C@@H]1SC[C@@H]2NC(=O)N[C@@H]21 [biotin]
inactive: 1 nM 1.38% | 8.33 nM 1.22% | 100 nM -1.51% | 833.33 nM 0.93% | 10000 nM 1.95%

COc1ccc2c(c1)CN(C)CC2c1ccc(Cl)c(Cl)c1 (stereo not given) [diclofensine]
inactive: 1 nM 3.38% | 8.33 nM 2.5% | 100 nM -1.16% | 833.33 nM 3.57% | 10000 nM 1.83%

O=S(=O)(Cc1ccccc1)Nc1ccc(-c2ccc3c(cnn3-c3ccc(F)cc3)c2)c(C(F)(F)F)c1
inactive: 1 nM 0.84% | 8.33 nM 1.44% | 100 nM -0.94% | 833.33 nM 2.01% | 10000 nM -3.81%

CC(=O)OC[C@H]1O[C@@](COC(C)=O)(O[C@H]2O[C@H](COC(C)=O)[C@@H](OC(C)=O)[C@H](OC(C)=O)[C@H]2OC(C)=O)[C@@H](OC(C)=O)[C@@H]1OC(C)=O [sucrose-octaacetate]
inactive: 1 nM 0.66% | 8.33 nM 1.07% | 100 nM -1.24% | 833.33 nM -0.47% | 10000 nM -0.86%

CC(C)(C)NCC(O)COc1ccc(NC(=O)NC2CCCCC2)cc1 (stereo not given) [talinolol]
inactive: 1 nM 0.2% | 8.33 nM -2.2% | 100 nM -0.81% | 833.33 nM 0.83% | 10000 nM 0.7%

COc1cc(NC(=O)Nc2cccc(CNC(=O)O[C@H]3CCOC3)c2)ccc1-c1cnco1 [merimepodib]
inactive: 1 nM 0.31% | 8.33 nM 0.11% | 100 nM -0.15% | 833.33 nM 2.5% | 10000 nM 8.45%

c1ccc2[nH]c(-c3cscn3)nc2c1 [tiabendazole]
inactive: 1 nM 2.1% | 8.33 nM 1.24% | 100 nM -0.24% | 833.33 nM 0.7% | 10000 nM -0.19%

CNC(=O)Oc1cccc2ccccc12 [carbaril]
inactive: 1 nM -0.49% | 8.33 nM -0.59% | 100 nM 0.05% | 833.33 nM 1.22% | 10000 nM -0.51%
